Legend:
Experiment in all cases: PBM binding z-score (relative to random genomic background probes); higher = stronger binding; sequences stand for … in GC…GCGATTGACAGCGTAGAATGAAGG
[1] = tested on: FXR:RXRa (NR concentration 270 nM, RXRa partner concentration 90 nM)
Procedure, shortened: (§1)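 Binding buffer was PBS pH 7.4 with 2% milk, 0.02% Triton X-100, 1 mM DTT, 0.2 mg/mL BSA and 0.4 mg/ml salmon testes DNA. In it, ligand-free nuclear receptor dimers were incubated 1 h on custom Agilent 4×180K protein-binding microarrays carrying double-stranded probes. Antibodies against each partner (one per run) detected binding, and z-scores were calculated against random background probes after regression normalization of scanned fluorescence.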

[2] = tested on: LXRa:RXRa (NR concentration 270 nM, RXRa partner concentration 90 nM)
Procedure, shortened: as §1

[3] = tested on: LXRa homodimer (NR concentration 270 nM)
Procedure, shortened: as §1

[4] = tested on: LXRb:RXRa (NR concentration 270 nM, RXRa partner concentration 90 nM)
Procedure, shortened: as §1

[5] = tested on: LXRb homodimer (NR concentration 270 nM)
Procedure, shortened: as §1

[6] = tested on: PPARa:RXRa (NR concentration 270 nM, RXRa partner concentration 90 nM)
Procedure, shortened: as §1

[7] = tested on: PPARg:RXRa (NR concentration 180 nM, RXRa partner concentration 90 nM)
Procedure, shortened: as §1

[8] = tested on: PPARg:RXRa 270nM:90nM, anti-RXR (NR concentration 270 nM, RXRa partner concentration 90 nM)
Procedure, shortened: as §1

[9] = tested on: PPARg:RXRa 30nM:10nM, anti-RXR (NR concentration 30 nM, RXRa partner concentration 10 nM)
Procedure, shortened: as §1

[10] = tested on: PPARg:RXRa 90nM:30nM, anti-RXR (NR concentration 90 nM, RXRa partner concentration 30 nM)
Procedure, shortened: as §1

[11] = tested on: PPARg:RXRa DBDmut IVT, anti-RXR (DBD mutation: RXRa K156A/R161A, NR concentration 270 nM, RXRa partner concentration 90 nM)
Procedure, shortened: as §1

[12] = tested on: PPARg:RXRa IVT, anti-PPARg (NR concentration 270 nM, RXRa partner concentration 90 nM)
Procedure, shortened: as §1

[13] = tested on: PPARg DBDmut:RXRa IVT, anti-PPARg (DBD mutation: PPARg1 K132A/R137A, NR concentration 270 nM, RXRa partner concentration 90 nM)
Procedure, shortened: as §1

[14] = tested on: PPARg DBDmut IVT, anti-PPARg (DBD mutation: PPARg1 K132A/R137A, NR concentration 270 nM)
Procedure, shortened: as §1

[15] = tested on: PPARg homodimer (NR concentration 180 nM)
Procedure, shortened: as §1

[16] = tested on: PXR:RXRa (NR concentration 270 nM, RXRa partner concentration 90 nM)
Procedure, shortened: as §1

[17] = tested on: PXR homodimer (NR concentration 270 nM)
Procedure, shortened: as §1

[18] = tested on: RARa:RXR (NR concentration 270 nM, RXRa partner concentration 90 nM)
Procedure, shortened: as §1

[19] = tested on: RARa homodimer (NR concentration 270 nM)
Procedure, shortened: as §1

[20] = tested on: RARb:RXRa (NR concentration 270 nM, RXRa partner concentration 90 nM)
Procedure, shortened: as §1

Sequence	PBM binding z-score [1]	PBM binding z-score [2]	PBM binding z-score [3]	PBM binding z-score [4]	PBM binding z-score [5]	PBM binding z-score [6]	PBM binding z-score [7]	PBM binding z-score [8]	PBM binding z-score [9]	PBM binding z-score [10]	PBM binding z-score [11]	PBM binding z-score [12]	PBM binding z-score [13]	PBM binding z-score [14]	PBM binding z-score [15]	PBM binding z-score [16]	PBM binding z-score [17]	PBM binding z-score [18]	PBM binding z-score [19]	PBM binding z-score [20]
ATATGTAGGTTATCGGGTCATGCAGTTTGCGCAT	2.87	3.08	1.26	2.54	0.785	4.99	7.53	6.31	4.45	6.01	7.6	7.68	2.17	1.66	2.79	3.47	2.99	4.11	1.09	2.55
ATCCCTAGGTAACAAGTTCAGTGAAAGAGAGGAC	0.484	0.833	0.361	0.843	0.823	0.724	0.555	0.236	0.0944	0.289	0.293	0.638	0.652	0.582	1.15	1.7	1.53	0.808	0.946	1.51
CATACAGGGTCAGCTAGTCCAGAGTAGGGACGGC	4.47	2.76	-0.017	2.18	0.191	4.2	3.22	2.78	0.664	2.06	1.14	2.25	0.656	0.108	1.92	2.36	-0.00687	2.91	0.913	3.94
CAAACTAGGTCCAAGGTCAAAGTCGAGCCAACCA	3.97	3.48	1.97	3.75	0.508	5.32	9.35	7.68	7.65	8.28	2.64	4.91	0.406	0.226	1.83	3.7	1.57	3.71	1.6	3.51
TTACCTAGGTGAGCTGAGGTCGTTGATCCAACTC	0.355	0.722	-0.414	0.389	-0.985	1.68	0.522	1.09	0.135	0.445	3.01	3.01	-0.362	0.266	0.32	3.55	0.214	1.94	-1.28	0.93
CCTAGCAGGCCAGGGTTACTCAAGCATTTCGCTT	-0.32	0.0268	-0.897	0.041	-1.32	0.412	-0.105	0.539	-0.759	-0.212	0.153	-0.137	-1.74	-1.06	-0.6	-0.139	-0.48	0.193	-0.665	0.303

From the supplement of paper PMC6555819
